# Paper PMC7862700, “An all-to-all approach to the identification of sequence-specific readers for epigenetic DNA modifications on cytosine”
# What was measured:
# Assay in all cases: DAPPL (digital affinity profiling via proximity ligation, sequencing); 10 mM Tris-HCl pH 7.5, 50 mM NaCl, 1 mM DTT, 4% glycerol, room temperature, 30 min; GST-TFs on glutathione beads, 16-mer random dsDNA library, 0.1% formaldehyde crosslink after washing; high values mean tight binding
# Conditions in all cases: protein: recombinant; tags: N-terminal GST; dsDNA, one strand shown
# FEV = molecular target: T1, FEV (Homo sapiens, UniProt Q99581 1-238)
# T1 sequence: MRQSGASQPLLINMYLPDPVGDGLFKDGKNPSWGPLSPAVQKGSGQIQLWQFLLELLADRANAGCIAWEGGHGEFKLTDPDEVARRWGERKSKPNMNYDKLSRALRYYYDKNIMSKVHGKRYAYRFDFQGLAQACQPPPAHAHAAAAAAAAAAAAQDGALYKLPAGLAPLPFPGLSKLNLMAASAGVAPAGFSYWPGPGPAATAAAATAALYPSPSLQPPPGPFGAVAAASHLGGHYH
# Outline: (§1)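 Binding signal is given per hexamer as its read frequency for a factor divided by its frequency in the tag-only sample. GST-fused human transcription factors were expressed in yeast, captured on glutathione beads, barcoded with DNA and pooled with that sample, then incubated with 200 nmole of a 16-mer random double-stranded DNA library in Tris/NaCl/DTT/glycerol buffer for 30 min at room temperature. The pools were then washed, crosslinked, proximity-ligated, amplified by PCR and sequenced on an Illumina NextSeq500.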
# ETV5 = ETV5 (Homo sapiens, UniProt P41161 1-510)
# Outline: as §1
# SPIC = molecular target: T2, SPIC (Homo sapiens, UniProt Q8N5J4 1-248)
# T2 sequence: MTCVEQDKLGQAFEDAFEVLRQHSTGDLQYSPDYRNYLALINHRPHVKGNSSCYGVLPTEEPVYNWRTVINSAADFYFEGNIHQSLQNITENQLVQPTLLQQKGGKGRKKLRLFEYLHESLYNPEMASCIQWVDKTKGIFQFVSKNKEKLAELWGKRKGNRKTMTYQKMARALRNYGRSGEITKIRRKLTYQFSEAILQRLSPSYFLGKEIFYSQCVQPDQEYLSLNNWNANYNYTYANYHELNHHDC
# Outline: as §1
# ELF4 = ELF4 (Homo sapiens, UniProt Q99607 1-663)
# Outline: as §1
# ELK4 = molecular target: T3, ELK4 (Homo sapiens, UniProt P28324-2 1-405)
# T3 sequence: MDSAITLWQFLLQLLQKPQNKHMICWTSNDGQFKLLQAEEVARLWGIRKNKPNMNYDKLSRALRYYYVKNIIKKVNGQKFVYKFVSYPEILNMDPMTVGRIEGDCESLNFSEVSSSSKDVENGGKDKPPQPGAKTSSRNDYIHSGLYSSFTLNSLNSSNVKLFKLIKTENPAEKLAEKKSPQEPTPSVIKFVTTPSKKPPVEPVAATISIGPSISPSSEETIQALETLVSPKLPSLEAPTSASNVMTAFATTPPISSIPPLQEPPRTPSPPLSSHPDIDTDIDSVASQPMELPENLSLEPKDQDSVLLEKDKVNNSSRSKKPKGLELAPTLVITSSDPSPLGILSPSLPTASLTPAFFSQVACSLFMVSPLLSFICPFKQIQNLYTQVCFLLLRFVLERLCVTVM
# Outline: as §1
# ETV2 = molecular target: T4, ETV2 (Homo sapiens, UniProt O00321 1-342)
# T4 sequence: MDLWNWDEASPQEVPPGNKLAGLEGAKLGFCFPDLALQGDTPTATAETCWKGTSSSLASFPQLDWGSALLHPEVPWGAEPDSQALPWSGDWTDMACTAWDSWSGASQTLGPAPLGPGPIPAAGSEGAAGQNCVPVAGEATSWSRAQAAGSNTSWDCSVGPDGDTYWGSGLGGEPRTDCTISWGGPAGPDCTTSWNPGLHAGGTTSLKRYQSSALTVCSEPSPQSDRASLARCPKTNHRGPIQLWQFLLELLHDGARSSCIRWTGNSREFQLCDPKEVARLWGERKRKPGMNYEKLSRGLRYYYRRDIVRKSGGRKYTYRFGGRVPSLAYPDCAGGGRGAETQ
# Outline: as §1
# ELF3 = molecular target: T5, ELF3 (Homo sapiens, UniProt P78545 1-371)
# T5 sequence: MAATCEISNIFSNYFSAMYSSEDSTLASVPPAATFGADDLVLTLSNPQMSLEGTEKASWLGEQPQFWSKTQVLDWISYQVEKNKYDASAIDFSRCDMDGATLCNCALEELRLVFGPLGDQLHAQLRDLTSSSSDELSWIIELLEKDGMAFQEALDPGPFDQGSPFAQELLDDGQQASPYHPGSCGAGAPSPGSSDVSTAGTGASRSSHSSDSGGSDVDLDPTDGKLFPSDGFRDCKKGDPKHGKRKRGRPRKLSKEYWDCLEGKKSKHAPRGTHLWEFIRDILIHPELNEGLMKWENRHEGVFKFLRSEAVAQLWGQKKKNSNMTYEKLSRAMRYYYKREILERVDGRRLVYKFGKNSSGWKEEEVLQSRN
# Outline: as §1
# ETV1 = ETV1 (Homo sapiens, UniProt P50549 1-477)
# Outline: as §1
# ERF = molecular target: T6, ERF (Homo sapiens, UniProt P50548 1-548)
# T6 sequence: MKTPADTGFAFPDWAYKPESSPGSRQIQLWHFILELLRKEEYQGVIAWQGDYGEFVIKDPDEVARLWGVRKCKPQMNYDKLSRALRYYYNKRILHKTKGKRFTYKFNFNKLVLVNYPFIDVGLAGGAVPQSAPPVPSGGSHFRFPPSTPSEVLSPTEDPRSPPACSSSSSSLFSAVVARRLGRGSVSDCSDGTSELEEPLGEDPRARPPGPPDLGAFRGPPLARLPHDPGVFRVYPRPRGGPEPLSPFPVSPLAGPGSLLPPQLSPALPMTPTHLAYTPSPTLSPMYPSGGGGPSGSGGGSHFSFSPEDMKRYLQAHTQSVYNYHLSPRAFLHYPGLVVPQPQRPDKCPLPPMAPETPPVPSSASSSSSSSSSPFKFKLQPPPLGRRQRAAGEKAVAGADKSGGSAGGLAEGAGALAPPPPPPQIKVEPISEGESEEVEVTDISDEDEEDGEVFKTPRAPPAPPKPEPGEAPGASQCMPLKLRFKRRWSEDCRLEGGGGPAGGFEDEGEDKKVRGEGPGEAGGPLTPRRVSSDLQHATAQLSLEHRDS
# Outline: as §1
# ETV3L = molecular target: T7, ETV3L (Homo sapiens, UniProt Q6ZN32 1-361)
# T7 sequence: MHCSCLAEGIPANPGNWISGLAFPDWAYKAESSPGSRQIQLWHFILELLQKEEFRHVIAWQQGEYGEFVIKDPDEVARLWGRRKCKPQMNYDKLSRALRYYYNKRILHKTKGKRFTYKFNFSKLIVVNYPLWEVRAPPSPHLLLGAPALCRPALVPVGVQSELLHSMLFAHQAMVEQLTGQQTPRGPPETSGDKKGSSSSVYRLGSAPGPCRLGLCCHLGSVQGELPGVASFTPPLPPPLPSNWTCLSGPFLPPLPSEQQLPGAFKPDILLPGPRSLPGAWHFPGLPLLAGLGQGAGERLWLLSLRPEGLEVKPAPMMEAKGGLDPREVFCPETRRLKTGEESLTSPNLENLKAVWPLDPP
# Outline: as §1
# ETS2 = molecular target: T8, ETS2 (Homo sapiens, UniProt P15036 1-469)
# T8 sequence: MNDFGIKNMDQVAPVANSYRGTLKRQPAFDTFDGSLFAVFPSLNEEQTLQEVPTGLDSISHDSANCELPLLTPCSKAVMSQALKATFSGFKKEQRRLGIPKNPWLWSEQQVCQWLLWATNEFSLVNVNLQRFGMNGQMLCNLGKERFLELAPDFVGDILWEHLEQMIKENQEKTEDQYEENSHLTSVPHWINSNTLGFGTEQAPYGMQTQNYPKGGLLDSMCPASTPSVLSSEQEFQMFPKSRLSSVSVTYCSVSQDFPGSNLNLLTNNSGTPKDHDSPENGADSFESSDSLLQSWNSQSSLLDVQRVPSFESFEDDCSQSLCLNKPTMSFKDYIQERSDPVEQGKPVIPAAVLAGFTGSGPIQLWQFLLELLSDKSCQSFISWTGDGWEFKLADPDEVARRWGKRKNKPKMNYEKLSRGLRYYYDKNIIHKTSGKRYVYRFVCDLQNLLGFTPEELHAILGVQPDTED
# Outline: as §1
# SPDEF = molecular target: T9, SPDEF (Homo sapiens, UniProt O95238 1-335)
# T9 sequence: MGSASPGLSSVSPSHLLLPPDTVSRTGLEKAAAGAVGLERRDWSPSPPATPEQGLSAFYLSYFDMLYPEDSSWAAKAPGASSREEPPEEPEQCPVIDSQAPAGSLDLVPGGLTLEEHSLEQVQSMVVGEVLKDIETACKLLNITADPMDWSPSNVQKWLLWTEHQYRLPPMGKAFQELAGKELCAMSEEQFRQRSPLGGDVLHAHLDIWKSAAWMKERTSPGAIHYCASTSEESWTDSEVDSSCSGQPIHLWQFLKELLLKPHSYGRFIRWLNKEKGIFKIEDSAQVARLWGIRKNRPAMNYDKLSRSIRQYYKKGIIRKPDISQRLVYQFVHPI
# Outline: as §1
# ETV7 = molecular target: T10, ETV7 (Homo sapiens, UniProt Q9Y603 1-341)
# T10 sequence: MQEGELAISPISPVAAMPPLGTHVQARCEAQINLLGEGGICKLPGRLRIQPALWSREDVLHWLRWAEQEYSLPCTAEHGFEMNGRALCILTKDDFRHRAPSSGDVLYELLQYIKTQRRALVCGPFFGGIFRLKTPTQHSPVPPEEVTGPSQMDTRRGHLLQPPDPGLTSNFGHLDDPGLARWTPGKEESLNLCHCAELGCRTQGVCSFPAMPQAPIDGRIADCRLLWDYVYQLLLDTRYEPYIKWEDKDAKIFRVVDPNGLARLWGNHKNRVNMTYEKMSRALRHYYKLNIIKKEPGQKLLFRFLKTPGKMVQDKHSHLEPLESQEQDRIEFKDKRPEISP
# Outline: as §1
# ELF5 = molecular target: T11, ELF5 (Homo sapiens, UniProt Q9UKW6-2 1-255)
# T11 sequence: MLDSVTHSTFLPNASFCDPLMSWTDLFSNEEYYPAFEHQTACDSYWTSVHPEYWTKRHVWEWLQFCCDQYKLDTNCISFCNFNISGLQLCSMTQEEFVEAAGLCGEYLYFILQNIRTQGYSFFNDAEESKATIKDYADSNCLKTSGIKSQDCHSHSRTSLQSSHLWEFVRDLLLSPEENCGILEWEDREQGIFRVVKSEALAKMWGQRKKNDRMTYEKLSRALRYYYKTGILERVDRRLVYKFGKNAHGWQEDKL
# Outline: as §1
# ETV3 = molecular target: T12, ETV3 (Homo sapiens, UniProt P41162-2 1-143)
# T12 sequence: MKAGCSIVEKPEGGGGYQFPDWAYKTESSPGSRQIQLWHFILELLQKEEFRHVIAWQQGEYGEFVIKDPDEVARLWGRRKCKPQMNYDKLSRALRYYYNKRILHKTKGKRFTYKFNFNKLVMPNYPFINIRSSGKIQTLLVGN
# Outline: as §1
# ETV6 = ETV6 (Homo sapiens, UniProt P41212 1-452)
# Outline: as §1
# Chain of ELF4 (Q99607 whole entry): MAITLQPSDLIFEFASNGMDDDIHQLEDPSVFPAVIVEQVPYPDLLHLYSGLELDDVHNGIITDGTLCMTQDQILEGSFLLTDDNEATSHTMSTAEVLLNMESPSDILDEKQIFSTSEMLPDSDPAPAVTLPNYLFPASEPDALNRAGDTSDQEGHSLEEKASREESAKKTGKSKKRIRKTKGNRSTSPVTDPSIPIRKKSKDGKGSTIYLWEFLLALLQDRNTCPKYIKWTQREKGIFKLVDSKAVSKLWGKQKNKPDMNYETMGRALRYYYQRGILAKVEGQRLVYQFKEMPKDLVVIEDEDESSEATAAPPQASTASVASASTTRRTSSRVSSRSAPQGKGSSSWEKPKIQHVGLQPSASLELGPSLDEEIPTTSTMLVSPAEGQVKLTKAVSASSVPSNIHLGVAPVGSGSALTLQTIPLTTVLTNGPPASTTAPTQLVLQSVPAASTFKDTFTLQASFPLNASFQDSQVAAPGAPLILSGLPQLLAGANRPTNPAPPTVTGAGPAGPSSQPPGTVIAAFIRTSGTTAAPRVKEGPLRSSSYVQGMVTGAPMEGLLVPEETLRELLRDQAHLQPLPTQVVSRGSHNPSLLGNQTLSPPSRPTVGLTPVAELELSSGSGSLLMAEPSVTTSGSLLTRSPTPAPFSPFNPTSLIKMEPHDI
# Chain of ETV5 (P41161 whole entry): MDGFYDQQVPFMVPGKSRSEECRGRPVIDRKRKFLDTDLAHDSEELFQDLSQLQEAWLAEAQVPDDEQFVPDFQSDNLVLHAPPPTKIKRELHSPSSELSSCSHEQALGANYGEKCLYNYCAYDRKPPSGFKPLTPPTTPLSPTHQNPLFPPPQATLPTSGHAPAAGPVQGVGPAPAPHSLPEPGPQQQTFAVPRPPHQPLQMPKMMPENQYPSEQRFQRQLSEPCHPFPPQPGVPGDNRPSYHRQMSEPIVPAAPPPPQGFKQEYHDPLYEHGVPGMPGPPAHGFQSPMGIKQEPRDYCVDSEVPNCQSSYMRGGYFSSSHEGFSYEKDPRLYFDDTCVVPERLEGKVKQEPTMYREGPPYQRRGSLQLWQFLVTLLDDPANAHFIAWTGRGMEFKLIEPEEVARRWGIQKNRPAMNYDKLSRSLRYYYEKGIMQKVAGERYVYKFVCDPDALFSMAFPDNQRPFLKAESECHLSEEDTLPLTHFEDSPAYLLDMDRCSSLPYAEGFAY
# Chain of ETV6 (P41212 whole entry): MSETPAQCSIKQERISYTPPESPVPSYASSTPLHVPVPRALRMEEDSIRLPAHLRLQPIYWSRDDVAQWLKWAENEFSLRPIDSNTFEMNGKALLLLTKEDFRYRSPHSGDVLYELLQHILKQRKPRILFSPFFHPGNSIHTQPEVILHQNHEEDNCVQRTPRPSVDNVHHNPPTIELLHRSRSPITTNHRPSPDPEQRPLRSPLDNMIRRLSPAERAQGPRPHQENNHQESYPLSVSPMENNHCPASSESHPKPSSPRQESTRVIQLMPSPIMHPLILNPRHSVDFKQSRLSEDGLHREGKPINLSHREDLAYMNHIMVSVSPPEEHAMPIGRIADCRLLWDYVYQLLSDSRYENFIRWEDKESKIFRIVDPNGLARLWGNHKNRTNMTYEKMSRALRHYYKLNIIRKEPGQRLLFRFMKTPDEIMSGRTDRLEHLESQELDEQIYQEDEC
# Chain of ETV1 (P50549 whole entry): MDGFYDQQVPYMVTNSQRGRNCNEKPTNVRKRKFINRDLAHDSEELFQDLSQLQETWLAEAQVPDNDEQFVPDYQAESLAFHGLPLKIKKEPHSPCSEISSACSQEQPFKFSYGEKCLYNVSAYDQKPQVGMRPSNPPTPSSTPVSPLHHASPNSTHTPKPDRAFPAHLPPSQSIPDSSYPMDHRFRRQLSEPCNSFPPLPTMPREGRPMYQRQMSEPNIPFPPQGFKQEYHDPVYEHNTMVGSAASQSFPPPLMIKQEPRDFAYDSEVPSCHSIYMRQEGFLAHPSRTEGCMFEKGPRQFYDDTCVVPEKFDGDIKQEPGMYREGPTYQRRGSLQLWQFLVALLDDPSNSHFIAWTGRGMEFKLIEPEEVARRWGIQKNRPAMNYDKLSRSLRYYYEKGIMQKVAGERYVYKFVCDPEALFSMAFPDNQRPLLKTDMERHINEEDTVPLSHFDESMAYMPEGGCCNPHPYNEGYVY
sequence,measurement,setting,value
ACACAA,binding signal,FEV,"1.17 fold enrichment (6-mer frequency, TF over GST control)"
same,binding signal,ETV5,"1.19 fold enrichment (6-mer frequency, TF over GST control)"
same,binding signal,SPIC,"1.22 fold enrichment (6-mer frequency, TF over GST control)"
same,binding signal,ELF4,"1.17 fold enrichment (6-mer frequency, TF over GST control)"
same,binding signal,ELK4,"1.05 fold enrichment (6-mer frequency, TF over GST control)"
same,binding signal,ETV2,"1.1 fold enrichment (6-mer frequency, TF over GST control)"
same,binding signal,ELF3,"1.11 fold enrichment (6-mer frequency, TF over GST control)"
same,binding signal,ETV1,"1.14 fold enrichment (6-mer frequency, TF over GST control)"
same,binding signal,ERF,"1.26 fold enrichment (6-mer frequency, TF over GST control)"
same,binding signal,ETV3L,"1.2 fold enrichment (6-mer frequency, TF over GST control)"
same,binding signal,ETS2,"1.25 fold enrichment (6-mer frequency, TF over GST control)"
same,binding signal,SPDEF,"1.17 fold enrichment (6-mer frequency, TF over GST control)"
same,binding signal,ETV7,"1.08 fold enrichment (6-mer frequency, TF over GST control)"
same,binding signal,ELF5,"1.17 fold enrichment (6-mer frequency, TF over GST control)"
same,binding signal,ETV3,"1.13 fold enrichment (6-mer frequency, TF over GST control)"
same,binding signal,ETV6,"1.2 fold enrichment (6-mer frequency, TF over GST control)"
